# PubChem BioAssay (NCI)
# The panel holds about 83,000 compounds, 20% with a hit somewhere; the sample as a whole holds those more often.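 Activity criterion: percent growth below 10, measured after cells in 96-well plates were exposed to a single compound concentration for 48 hours.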 Values without a mark were called inactive. The source made the active and inactive calls.
# Tested on: HCT-116 colon
# Test: NCI-60 one-dose screen, 48 h (100 = growth as untreated, 0 = no growth, -100 = all killed)
# Conditions: 10 µM unless noted
row,SMILES,growth
1,Cc1csc(-c2nnc(Nc3ccc(Oc4ncccc4-c4ccnc(N)n4)cc3)c3ccccc23)c1,22.1%
2,CC(C)CC(=O)Nc1n[nH]c2c1CN(C(=O)C1CCN(C)CC1)C2(C)C,2.94% (active)
3,Cc1ccccc1N1C(c2ccccc2)=NNC12C=CC(=O)C=C2Cl (stereo not drawn),103%
4,C=CCn1c(=O)c2cnc(Nc3ccc(N4CCN(C)CC4)cc3)nc2n1-c1cccc(C(C)(C)O)n1,2.48% (active)

# Tested on: HCC-2998 colon
# Test: as above
# Conditions: 10 µM
row,SMILES,growth
1,Cc1cc(C)n(CC(=O)Nc2ccc(-c3nc4ccccc4s3)cc2)n1,92.9%
2,CNS(=O)(=O)Nc1nccc(Cc2c(C)c3ccc(Oc4ncccn4)cc3oc2=O)c1F,1.07% (active)
3,C[C@@H](Oc1cc(-n2cnc3ccc(CN4CCN(C)CC4)cc32)sc1C(N)=O)c1ccccc1C(F)(F)F,14.1%
4,COc1ccc(Cl)c(Nc2nc3ccccc3nc2NS(=O)(=O)c2cccc(NC(=O)C(C)(C)N)c2)c1,54.8%
5,COc1ccc(-c2ccc3c(N4CCOC[C@@H]4C)nc(N4CCOC[C@@H]4C)nc3n2)cc1CO,10.3%
6,O=C(Nc1cccc(Cl)c1)Nc1ncc(CCNc2ncnc3ccsc23)s1,80.1%
7,C#Cc1cccc(Nc2ncnc3cc(OCCOC)c(OCCOC)cc23)c1,94.8%
8,O=C(Nc1ccc(Nc2ncnc3sc4c(c23)CCOC4)cc1)Nc1ccc(Cl)c(C(F)(F)F)c1,106%
9,CCCCN1C(=O)c2cccc3c(-c4ccc5c(c4)ncn5C4CCCCC4)ccc(c23)C1=O,102%
10,COc1cc(Nc2c(C#N)cnc3cc(OCCCN4CCN(C)CC4)c(OC)cc23)c(Cl)cc1Cl,26.9%
11,COc1ncc(-c2ccc3nccc(-c4ccnnc4)c3c2)cc1NS(=O)(=O)c1ccc(F)cc1F,-78.4% (active)
12,C/C(=C(/c1ccc(Cl)cc1)c1ccc(OCCN2CCCC2)cc1)c1ccccc1,84.7%
13,COc1cc(OC)c(/C=C/S(=O)(=O)Cc2ccc(OC)c(NCC(=O)O)c2)c(OC)c1,5.81% (active)
14,Nc1ncnc2c1ccn2-c1cccc(NC(=O)c2ccc(N3CCOCC3)c(C(F)(F)F)c2)c1,62.6%
15,C/C=C/C=N/NC(=S)Nc1ccccc1,104%
16,C=CC(=O)Nc1cc(Nc2nccc(-c3cn(C)c4ccccc34)n2)c(OC)cc1N(C)CCN(C)C,-86.4% (active)
17,C[C@@H](NC(=O)c1ncnc(N)c1Cl)c1ncc(C(=O)Nc2cc(C(F)(F)F)c(Cl)cn2)s1,69.4%
18,COc1cc2c(Oc3ccc4[nH]c(C)cc4c3F)ncnc2cc1OCCCN1CCCC1,102%
19,NC[C@@](O)(c1ccc(Cl)cc1)c1ccc(-c2cn[nH]c2)cc1,12.7%
20,Cc1cc(O)cc(-c2c(-c3ccnc(-c4cccnc4)c3)cnn2C)c1,88.2%

row,SMILES,growth
1,CS(=O)(=O)N1CCN(Cc2cc3nc(-c4cccc5[nH]ncc45)nc(N4CCOCC4)c3s2)CC1,22.8%
2,CN[C@@H]1C[C@H]2O[C@@](C)([C@@H]1OC)n1c3ccccc3c3c4c(c5c6ccccc6n2c5c31)C(=O)N[C@H]4O,-74.5% (active)
3,O=c1[nH]ccc2c(S(=O)(=O)N3CCCNCC3)cccc12,92.2%
4,CCN(CCCOc1ccc2c(Nc3cc(CC(=O)Nc4cccc(F)c4)[nH]n3)ncnc2c1)CCOP(=O)(O)O,61.4%
5,Cn1cc(-c2cnn3c(N)c(Br)c([C@@H]4CCCNC4)nc23)cn1,53.7%
6,C[C@@H](Nc1cc(F)cc(F)c1)c1cc(C(=O)N(C)C)cc2c(=O)cc(N3CCOCC3)oc12,55.3%
7,COc1ccc2c(CCCc3ccc(Cl)cc3Cl)c3[n+](cc2c1OC)CCc1cc2c(cc1-3)OCO2,-83.7% (active)
8,Cn1c(=O)c(F)c(Nc2ccc(I)cc2F)c2c(=O)n(C[C@@H](O)CO)cnc21,-37.7% (active)
9,CC(C)(C)c1cnc(CSc2cnc(NC(=O)C3CCNCC3)s2)o1,0.238% (active)
10,NC1(C(=O)N[C@@H](CCO)c2ccc(Cl)cc2)CCN(c2ncnc3[nH]ccc23)CC1,46.8%
11,COC(=O)c1ccc2c(C(=Nc3ccc(N(C)C(=O)CN4CCN(C)CC4)cc3)c3ccccc3)c(O)[nH]c2c1,84.3%
12,CS(=O)(=O)CCNCc1ccc(-c2ccc3ncnc(Nc4ccc(OCc5cccc(F)c5)c(Cl)c4)c3c2)o1,-83.6% (active)
13,C1=C\COCc2cc(ccc2OCCN2CCCC2)Nc2nccc(n2)-c2cccc(c2)COC/1,-16.4% (active)
14,O=C(Nc1cn[nH]c1-c1nc2ccc(CN3CCOCC3)cc2[nH]1)NC1CC1,41.8%
15,Cc1cc2c(-c3nc4ccccn4c3N)c(O)c(O)cc2c(O)c1-c1c(C)cc2c(-c3nc4ccccn4c3N)c(O)c(O)cc2c1O,30.7%
16,Cc1csc(-c2nnc(Nc3ccc(Oc4ncccc4-c4ccnc(N)n4)cc3)c3ccccc23)c1,36.1%
17,CC(C)CC(=O)Nc1n[nH]c2c1CN(C(=O)C1CCN(C)CC1)C2(C)C,13.1%
18,Cc1ccccc1N1C(c2ccccc2)=NNC12C=CC(=O)C=C2Cl (stereo not drawn),102%
19,C=CCn1c(=O)c2cnc(Nc3ccc(N4CCN(C)CC4)cc3)nc2n1-c1cccc(C(C)(C)O)n1,9.01% (active)
